Assay [1] is described as follows: AP1 Signaling Pathway (AID 357; active = well fitted curve in either direction with a large enough effect, not every such curve was filed as active; also: % is scaled to controls: 0 for no effect and ±100 for the full control effect). To be noted: ME-180 AP-1-bla reporter, EGF-induced, beta-lactamase ratio, 5 h. In short, it runs like this: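 First, ME-180 AP-1-bla cells were cultured overnight at 37 °C in low-serum Opti-MEM. Next, titrated compounds with EC50 EGF were incubated 5 hours. Finally, CCF4 was added for 2.5 hours and the 460/530 nm ratio recorded.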

Assay [2] deals with Cytochrome P450 1A2 (Homo sapiens) (UniProt P05177). Description: p450-cyp1a2 (AID 410; calls by dose curve; also: potency is read from the fitted curve at half-maximal effect;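 as to activity change, negative = inhibition: -100% = full effect of reference inhibitor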). The gist of the method:
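Luminescent readout of luciferin formed from Luciferin-ME by human CYP1A2; data normalized against complete inhibition by 57 uM furafylline. Enzyme 20nM, substrate 100uM at Km, 100mM KPO4 buffer, 60 min reaction at room temperature.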

Assay [3] can be described thus: NFAT Signaling Pathway (AID 444; active = well fitted curve in either direction with a large enough effect, not every such curve was filed as active;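 also: carbachol stimulus at about its EC50 of 1 µM final; % is scaled to controls: 0 for no effect and ±100 for the full control effect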). To be noted: Jurkat NFAT-bla M1, carbachol, beta-lactamase ratio, 5 h; at 7.69 µM (top of the series) unless noted. The gist of the method:
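Jurkat cells with NFAT-driven β-lactamase reporter and co-expressed M1 receptor, stimulated with carbachol (final 1 uM, ~EC50), compound titration, 5 h at 37 °C. CCF4 loaded 1 h at RT; 460/530 nm ratio gave %activity and AC50.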

Assay [4] is described as follows: Stat Signaling Pathway (AID 446; active = well fitted curve in either direction with a large enough effect, not every such curve was filed as active;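 also: ME-180 cervical cancer cells given 40 pM IL-6 alongside compound; SIE-controlled beta-lactamase reporter measured as 460/530 nm FRET emission ratio; % is scaled to controls: 0 for no effect and ±100 for the full control effect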). The note with it: ME-180 SIE beta-lactamase reporter, IL-6 stimulated, 5 h. The gist of the method: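 Reporter line: ME-180 cervical carcinoma, SIE-beta-lactamase. Treatment: compound with 40 pM IL-6, 5 hrs, 37 C, in low-serum OPTI-MEM with 10 mM HEPES pH 7.3. Detection: 460/530 nm fluorescence.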
The target in assay [5] is Glucocorticoid receptor (Homo sapiens) (UniProt P04150). Description: GR-EFC Redistribution (AID 451; calls by dose curve; also: potency is read from the fitted curve at half-maximal effect). The note with it: CHO-K1 GR-EFC translocation, beta-gal luminescence, 2 h. In short, it runs like this: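 CHO-K1 cells expressing nuclear EA and GR-ED fragments of b-gal; compounds titrated up to 46 uM final, 2 h at 37 C. GR nuclear translocation read as complemented b-gal luminescence after 1 h RT detection.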

Assay [6] deals with Mitogen-activated protein kinase 10 (Mus musculus) (UniProt Q61831). Description: JNK3 AlphaScreen Assay (AID 530; active = well fitted curve in either direction with a large enough effect, not every such curve was filed as active;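 also: kinase came from lysate of stimulated human HepG2 cells; signal reports phosphorylation of biotinylated GST-cJun 1-79 at Ser73 with 10 µM ATP; % is scaled to controls: 0 for no effect and ±100 for the full control effect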). The gist of the method: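 Pre-activated (IL-1β/TNFα) JNK3 in HepG2 lysates phosphorylates biotin-GST-cJun(1-79), 10 uM ATP; anti-phospho-cJun(Ser73) AlphaScreen read at room temperature, pH 7.6 Tris buffer. Compounds pre-incubated 15 min as titrations.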
Assay [7] has as its target 3',5'-cyclic-AMP phosphodiesterase 4B (Homo sapiens) (UniProt Q07343). Kind of assay: qHTS Assay for Inhibitors of PDE-IV (AID 607; active = well fitted activation curve with a large enough effect in the main read-out, with a control signal flat, not every such curve was filed as active; also: % of control where 0% means no effect). In short, it runs like this:
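Cell-based read-out of cAMP via a modified cyclic nucleotide-gated channel and membrane potential dye (535/590 nm) in HEK293 cells expressing PDE4 endogenously. Compounds tested up to 22.9 uM final; 100 uM RO 20-1724 reference.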
For orientation: Quantitative high-throughput screening tests each substance at several concentrations.

Assay [8] can be described thus: qHTS Assay for Lipid Storage Modulators (AID 1519; calls by dose curve). To be noted: Drosophila S3 cells, BODIPY lipid droplet/cell ratio, laser cytometry, cells loaded with oleic acid; for activity change, negative = inhibition: at 25.7 µM (top of the series). In short, it runs like this: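 Cells seeded at 5,000 per well were treated with compounds over a concentration series and loaded with oleic acid (400 uM, as added). Lipid droplet fluorescence (488 nm excitation, 500-530 nm channel) was read by laser-scanning cytometry and normalized to 20 uM Triacsin C.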

In assay [9] the target is ATP-dependent 6-phosphofructokinase (Trypanosoma brucei brucei) (UniProt O15648). Kind of assay: qHTS Assay to Find Inhibitors of T. brucei phosphofructokinase: hit validation (AID 492961). Also: % is scaled to controls: 0 for no effect and ±100 for the full control effect. The gist of the method:
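Luminescence from ADP-Glo reports ADP generated as T. brucei PFK (1.25 nM) phosphorylates 0.5 mM fructose-6-phosphate using 0.1 mM ATP. Reactions ran 45 min at room temperature, pH 8.0.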

Assay [10] concerns the target Ubiquitin carboxyl-terminal hydrolase 1 (Homo sapiens) (UniProt O94782). Kind of assay: Inhibitors of USP1/UAF1: Pilot qHTS (AID 504865). Also: nearly all actives have a fitted effect of over 35% in size. Also: potency is read from the fitted curve at half-maximal effect. The gist of the method: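 In 50mM HEPES pH 7.8 containing 0.5mM EDTA, 1mM TCEP, 0.1 mg/ml BSA and 0.01% Tween-20, 1nM USP1/UAF1 is exposed to compound for 15 min, then Ub-Rho (150nM final) is added and fluorescence is read over time.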

Assay [11] has as its target Luciferin 4-monooxygenase (Photinus pyralis) (UniProt P08659). Description: Biochemical firefly luciferase enzyme assay for NPC (AID 624030).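 Also: purified P. pyralis luciferase at 10 nM with luciferin and ATP substrate; 0% = DMSO and -100% = full luciferase inhibition by PTC124 control; nearly all actives have a fitted effect of over 70% in size.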 In short, it runs like this: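 Purified P. pyralis luciferase at 10 nM in 50 mM Tris Acetate (final), luminescence read within 5 minutes of enzyme addition to compounds. Activity normalised to PTC124 versus DMSO; concentration-response curves classed by r2, magnitude and activity.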

Assay [12] can be described thus: qHTS profiling for inhibitors of Plasmodium falciparum proliferation (AID 504749). Also: potency is read from the fitted curve at half-maximal effect.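 As to activity, negative = inhibition: 0% = DMSO vehicle and full inhibition = artemisinin control.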 As to all read-outs here: nearly all actives have a fitted effect of over 60% in size. The note with it: P. falciparum in erythrocytes, SYBR Green DNA, 72 h; for activity, negative = inhibition: at 12.8 µM (top of the series). In short, it runs like this:
(§1)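 P. falciparum-infected erythrocytes (0.3% parasitemia, 2.5% hematocrit) incubated with compound 72 h at 37 C, 5% CO2. Parasite DNA detected by SYBR Green after lysis, overnight at room temperature; normalised to 0.29 uM artemisinin and DMSO.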

Assay [13] deals with AS120. Described as above. The note with it: P. falciparum in erythrocytes, SYBR Green DNA, 72 h; series mostly up to 28.7 µM. In short, it runs like this:
as §1

The test system of assay [14] is CP201. Described as above. To be noted: P. falciparum in erythrocytes, SYBR Green DNA, 72 h; series mostly up to 12.8 µM. In short, it runs like this:
as §1

For assay [15], the system named is CP238. Described as above. To be noted: P. falciparum in erythrocytes, SYBR Green DNA, 72 h; series mostly up to 12.8 µM. In short, it runs like this:
as §1

Assay [16] deals with CP262. The description is as above. The note with it: P. falciparum in erythrocytes, SYBR Green DNA, 72 h; series mostly up to 12.8 µM. The gist of the method:
as §1

Assay [17] has as its system CP265. The description is as above. The note with it: P. falciparum in erythrocytes, SYBR Green DNA, 72 h; series mostly up to 12.8 µM. In short, it runs like this: as §1
Assay [18] relates to FAB9. Described as above. The note with it: P. falciparum in erythrocytes, SYBR Green DNA, 72 h; series mostly up to 12.8 µM. The gist of the method: as §1
The test system of assay [19] is JCK. Described as above. The note with it: P. falciparum in erythrocytes, SYBR Green DNA, 72 h; series mostly up to 12.8 µM. In short, it runs like this:
as §1

Assay [20] concerns the target Glucocorticoid receptor (Homo sapiens) (UniProt P04150). Kind of assay: GR-GFP Redistribution (AID 450;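 active = compounds whose dose series gives a full or clear partial fitted curve of increased nuclear translocation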; also: potency is read from the fitted curve at half-maximal effect). The note with it: U2OS GR-GFP nuclear translocation, laser cytometry, 2 h.
The mark [21] stands for this setting: at 7.69 µM (top of the series) unless noted.
Where [22] appears, read: measured here: cell count channel max response.
The mark [23] stands for this setting: measured here: lipid channel max response.

Several values for one entry are separate records, joined by “and”; a condition that tells them apart may be missing. Equal values may be shown once. Results filed as inconclusive are left out. Where a structure was tested more than once in an assay, its records may differ in their call. Activity calls are given as the source filed them. Unless noted, calls follow the shape of the dose curve; as a rule, active = well fitted curve in the direction sought with a large enough effect; inconclusive = small, poorly fitted or top-dose-only effect, or another doubt; inactive = no such curve, though single readings can be large; an effect the other way counts as inactive or inconclusive. Bounds are passed on as bounds.

Chain of Luciferin 4-monooxygenase (Photinus pyralis) (P08659 whole entry, looked up): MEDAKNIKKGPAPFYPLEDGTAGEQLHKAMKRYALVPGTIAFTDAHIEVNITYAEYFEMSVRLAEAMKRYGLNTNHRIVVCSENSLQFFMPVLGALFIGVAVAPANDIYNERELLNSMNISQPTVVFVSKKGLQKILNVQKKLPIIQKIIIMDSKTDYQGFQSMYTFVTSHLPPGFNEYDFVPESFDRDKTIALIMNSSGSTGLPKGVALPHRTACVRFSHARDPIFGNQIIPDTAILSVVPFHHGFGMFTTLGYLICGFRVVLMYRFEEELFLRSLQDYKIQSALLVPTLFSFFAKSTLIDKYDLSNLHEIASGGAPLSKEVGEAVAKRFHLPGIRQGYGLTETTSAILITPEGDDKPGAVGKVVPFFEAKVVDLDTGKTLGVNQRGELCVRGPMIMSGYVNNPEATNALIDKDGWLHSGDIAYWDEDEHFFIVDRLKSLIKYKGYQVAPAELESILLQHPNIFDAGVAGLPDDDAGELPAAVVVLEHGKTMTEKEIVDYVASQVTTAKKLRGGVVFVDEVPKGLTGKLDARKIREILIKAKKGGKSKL
Chain of Cytochrome P450 1A2 (Homo sapiens) (P05177 whole entry, looked up): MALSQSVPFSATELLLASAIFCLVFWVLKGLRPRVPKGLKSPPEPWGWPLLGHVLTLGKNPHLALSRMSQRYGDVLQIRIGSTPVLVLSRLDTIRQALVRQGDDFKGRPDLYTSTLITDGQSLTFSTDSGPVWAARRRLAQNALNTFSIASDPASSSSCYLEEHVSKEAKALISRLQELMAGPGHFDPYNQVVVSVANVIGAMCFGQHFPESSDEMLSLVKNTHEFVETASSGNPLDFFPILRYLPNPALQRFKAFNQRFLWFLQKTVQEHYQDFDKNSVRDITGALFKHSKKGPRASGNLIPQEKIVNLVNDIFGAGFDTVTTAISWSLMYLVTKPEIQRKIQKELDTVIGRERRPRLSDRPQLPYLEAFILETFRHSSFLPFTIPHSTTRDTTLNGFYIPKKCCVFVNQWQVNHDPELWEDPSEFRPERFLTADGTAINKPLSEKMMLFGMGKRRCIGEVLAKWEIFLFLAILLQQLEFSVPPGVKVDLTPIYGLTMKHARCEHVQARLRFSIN
Chain of 3',5'-cyclic-AMP phosphodiesterase 4B (Homo sapiens) (Q07343 whole entry, looked up): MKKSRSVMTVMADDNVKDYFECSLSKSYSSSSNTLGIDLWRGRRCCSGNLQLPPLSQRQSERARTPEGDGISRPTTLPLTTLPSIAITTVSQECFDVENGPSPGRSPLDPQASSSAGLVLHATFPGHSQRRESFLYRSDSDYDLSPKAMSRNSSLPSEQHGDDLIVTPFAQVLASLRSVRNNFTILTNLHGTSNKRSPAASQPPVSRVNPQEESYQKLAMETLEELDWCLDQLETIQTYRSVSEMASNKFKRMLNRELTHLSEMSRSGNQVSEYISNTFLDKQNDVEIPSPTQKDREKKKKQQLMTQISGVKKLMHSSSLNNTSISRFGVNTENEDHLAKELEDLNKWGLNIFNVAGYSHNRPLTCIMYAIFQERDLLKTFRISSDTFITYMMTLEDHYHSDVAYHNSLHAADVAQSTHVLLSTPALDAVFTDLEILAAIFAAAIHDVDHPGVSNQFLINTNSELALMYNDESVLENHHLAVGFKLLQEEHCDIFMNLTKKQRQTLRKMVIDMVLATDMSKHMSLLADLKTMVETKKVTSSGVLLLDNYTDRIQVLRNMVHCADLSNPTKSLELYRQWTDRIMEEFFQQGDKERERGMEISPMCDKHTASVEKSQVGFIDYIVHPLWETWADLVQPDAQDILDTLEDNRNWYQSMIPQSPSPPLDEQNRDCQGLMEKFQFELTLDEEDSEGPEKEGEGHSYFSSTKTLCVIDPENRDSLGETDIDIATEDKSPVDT
Chain of Glucocorticoid receptor (Homo sapiens) (P04150 whole entry, looked up, the tested form may be a part): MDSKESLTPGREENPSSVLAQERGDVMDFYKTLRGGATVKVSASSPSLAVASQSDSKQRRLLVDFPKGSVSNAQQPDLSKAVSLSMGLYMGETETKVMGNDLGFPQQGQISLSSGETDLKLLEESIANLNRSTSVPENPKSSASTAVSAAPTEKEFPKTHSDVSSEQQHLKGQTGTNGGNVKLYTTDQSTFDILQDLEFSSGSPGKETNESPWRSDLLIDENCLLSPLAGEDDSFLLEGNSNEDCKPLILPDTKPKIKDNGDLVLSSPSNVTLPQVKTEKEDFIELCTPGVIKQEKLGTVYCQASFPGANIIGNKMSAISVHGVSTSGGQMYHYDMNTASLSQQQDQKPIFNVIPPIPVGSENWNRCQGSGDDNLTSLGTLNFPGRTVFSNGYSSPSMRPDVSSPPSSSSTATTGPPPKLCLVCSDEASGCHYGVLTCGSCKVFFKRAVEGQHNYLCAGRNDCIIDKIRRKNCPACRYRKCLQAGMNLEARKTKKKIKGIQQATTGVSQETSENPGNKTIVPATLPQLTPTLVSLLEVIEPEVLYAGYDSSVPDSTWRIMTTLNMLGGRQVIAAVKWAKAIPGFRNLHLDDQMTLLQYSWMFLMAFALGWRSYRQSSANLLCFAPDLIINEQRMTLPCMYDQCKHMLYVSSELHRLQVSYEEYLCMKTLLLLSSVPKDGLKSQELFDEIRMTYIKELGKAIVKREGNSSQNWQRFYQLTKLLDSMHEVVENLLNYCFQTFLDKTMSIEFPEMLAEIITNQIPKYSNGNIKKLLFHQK
Chain of ATP-dependent 6-phosphofructokinase (Trypanosoma brucei brucei) (O15648 whole entry, looked up): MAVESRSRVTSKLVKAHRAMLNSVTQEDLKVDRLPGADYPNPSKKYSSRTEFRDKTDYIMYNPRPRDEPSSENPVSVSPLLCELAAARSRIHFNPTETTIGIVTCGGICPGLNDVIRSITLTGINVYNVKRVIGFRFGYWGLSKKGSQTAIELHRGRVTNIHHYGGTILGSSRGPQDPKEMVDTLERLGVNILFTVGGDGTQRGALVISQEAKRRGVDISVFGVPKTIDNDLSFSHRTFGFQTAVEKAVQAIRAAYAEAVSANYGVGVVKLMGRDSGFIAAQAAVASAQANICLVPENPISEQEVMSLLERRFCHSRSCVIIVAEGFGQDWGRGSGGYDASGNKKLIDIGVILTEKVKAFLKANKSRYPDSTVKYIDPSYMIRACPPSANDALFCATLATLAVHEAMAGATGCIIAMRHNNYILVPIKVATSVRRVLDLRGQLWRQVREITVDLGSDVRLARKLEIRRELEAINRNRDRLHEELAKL
Chain of Ubiquitin carboxyl-terminal hydrolase 1 (Homo sapiens) (O94782 whole entry, looked up): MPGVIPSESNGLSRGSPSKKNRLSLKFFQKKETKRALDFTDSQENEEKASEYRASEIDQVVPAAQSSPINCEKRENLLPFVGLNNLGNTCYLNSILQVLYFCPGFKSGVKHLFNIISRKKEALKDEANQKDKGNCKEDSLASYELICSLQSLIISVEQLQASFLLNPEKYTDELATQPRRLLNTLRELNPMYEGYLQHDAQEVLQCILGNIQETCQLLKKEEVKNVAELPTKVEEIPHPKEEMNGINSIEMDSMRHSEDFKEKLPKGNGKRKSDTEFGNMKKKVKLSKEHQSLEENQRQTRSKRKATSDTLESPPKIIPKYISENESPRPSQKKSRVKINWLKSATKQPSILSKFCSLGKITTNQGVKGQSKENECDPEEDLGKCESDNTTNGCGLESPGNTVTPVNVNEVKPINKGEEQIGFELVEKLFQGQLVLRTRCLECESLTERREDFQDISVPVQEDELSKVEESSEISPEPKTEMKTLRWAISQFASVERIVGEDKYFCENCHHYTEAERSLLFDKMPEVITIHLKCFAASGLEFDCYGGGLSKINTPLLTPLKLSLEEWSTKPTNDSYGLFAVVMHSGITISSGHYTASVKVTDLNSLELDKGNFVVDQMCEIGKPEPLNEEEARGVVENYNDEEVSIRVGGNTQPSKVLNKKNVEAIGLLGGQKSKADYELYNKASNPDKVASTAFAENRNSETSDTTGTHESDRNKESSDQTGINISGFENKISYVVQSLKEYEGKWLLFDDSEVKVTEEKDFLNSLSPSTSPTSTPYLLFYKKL

On to `CO[C@H]1C[C@@H](O[C@@H]2[C@H](C)[C@H](O[C@@H]3O[C@@H](C)C[C@@H](N(C)C)[C@@H]3O)[C@H](C)C[C@]3(CO3)C(=O)[C@H](C)[C@H](O)[C@H](C)[C@H](C)OC(=O)[C@@H]2C)O[C@@H](C)[C@H]1O`, for which the results for the activity change, negative = inhibition in assay [1] (setting [21]), in assay [3] and in assay [8] were 2.97% [at 17.2 µM] (inactive), 8.23% [at 17.2 µM] (inactive) and 1.28% (inactive), respectively. For the same compound, the Potency result in assay [2], in assay [6], in assay [7], in [10], in assay [13] and in assay [14] was “inactive” throughout. The Potency result in [15], in assay [16], in assay [17], in assay [18] and in [19] was “inactive” in each case. In addition, the values for the activity, negative = inhibition in assay [4] (setting [21]), in [12] (parasite line A) and in assay [12] (parasite line B) were -6.44% [at 17.2 µM] (inactive), -15.5% (inactive) and -11.7% (inactive), respectively. The Potency in assay [5] was > 20.6 µM (inactive). Further, the max response came to 9.47% in assay [8] (setting [22]) and 11.6% in assay [8] (setting [23]). Also, the compound was classed as inactive in [9] and in [11].

For `CC(C)COC[C@H](CN(Cc1ccccc1)c1ccccc1)N1CCCC1`, the results for the activity change, negative = inhibition in assay [1] (setting [21]), in assay [3] and in [8] were 15.1% [at 38 µM] (inactive), -5.29% [at 38 µM] (inactive) and -12.4% (inactive), respectively. The Potency result in assay [2] is “inactive and 12.6 µM (active)”; in assay [20] it was > 46 µM (inactive) and > 20.6 µM (inactive); in assay [5] it was > 46 µM (inactive) and > 20.6 µM (inactive). The activity, negative = inhibition in [4] (at 17.2 µM (top of the series)) is -1.52% (inactive); in [4] (at 38 µM (top of the series)), -10.2% (inactive). Also, the Potency entry in assay [6], in [7] and in assay [10] was “inactive” in each case. For the same compound, the max response in assay [8] (setting [22]) was -16.9%; in assay [8] (setting [23]) it was -26.5%.

For `CCN(CC)CCC[C@H](C)Nc1c2ccc(Cl)cc2nc2ccc(OC)cc12`, the activity change, negative = inhibition in assay [1] (at 17.2 µM (top of the series)) was 28.6% (inactive); in assay [1] (at 38 µM (top of the series)), 21.9% (inactive); in assay [8], -0.0943% (inactive). For the same compound, the Potency result in assay [6] and in assay [7] was “inactive” throughout. Moreover, the max response is -11.8% in assay [8] (setting [22]) and -13% in assay [8] (setting [23]). In addition, the call in [9] and in [11] was inactive. Besides, the Potency was 31600 nM (active) in assay [10]; 224 nM (active) in [12] (parasite line A); 282 nM (active) in [12] (parasite line B); 794 nM (active) in [13]; 1200 nM (active) in [14]; 1120 nM (active) in assay [15]. In addition, the Potency is 426 nM (active) in assay [16], 891 nM (active) in assay [17], 447 nM (active) in [18] and 3160 nM (active) in assay [19].

In the case of `CC(=O)Nc1c(I)c(C(=O)N[C@H]2[C@@H](O)[C@H](O)[C@H](CO)O[C@@H]2O)c(I)c(N(C)C(C)=O)c1I`, the activity change, negative = inhibition in assay [1] (setting [21]) was 9.89% [at 17.2 µM] (inactive); in assay [3], -0.843% [at 17.2 µM] (inactive); in assay [8], -0.4% (inactive). Further, the Potency entry in assay [2], in assay [6], in assay [7], in assay [10], in [13] and in assay [14] was “inactive” each time. In addition, the Potency entry in assay [15], in [16], in [17], in assay [18] and in assay [19] was “inactive” each time. The activity, negative = inhibition is -3.76% [at 17.2 µM] (inactive) in [4] (setting [21]), 8.5% (inactive) in assay [12] (parasite line A) and 4.91% (inactive) in assay [12] (parasite line B). Moreover, the Potency in assay [20] and in assay [5] was > 20.6 µM (inactive) each time. The max response was -8.07% in assay [8] (setting [22]) and -5.12% in assay [8] (setting [23]). The compound was called inactive in [9] and in assay [11].
